# High-throughput results from PubChem.
# Hits are enriched below; roughly 10% of the tested compounds scored in any of these assays.
# BAZ2B inh – BAZ2B (human) inhibition; Q9UIF8; AlphaScreen BAZ2B-H3K14Ac peptide displacement; Potency, µM (top dose mostly 114 µM), usual class: inhibitors; actives 4.4% (n = 360,000); AID 504333; note: nearly all actives have a fitted effect of over 60% in size
#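 AlphaScreen displacement: compounds (up to 110uM) incubated 30 min at room temperature with a preformed 50 nM BAZ2B/50 nM biotinylated H3K14Ac peptide complex in PBS pH 7.4 with Tween-20. Donor and acceptor beads at 10 ug/mL final added, 20 min light-protected before reading.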
# HP1b binding inh – HP1-beta chromodomain-methylated histone interaction inhibition. P83916. AlphaScreen HP1-beta / biotin-H3K9me3 peptide binding. Potency, µM (doses to about 114 µM), hits mostly inhibitors. actives 0.56% (n = 390,000). AID 540317; note: nearly all actives have a fitted effect of over 70% in size
#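 AlphaScreen: HP1-beta (50 nM) preformed 30 min with biotin-H3(1-18)K9me3 peptide (50 nM) in PBS pH 7.4, 0.01% Tween-20. Compound added for 30 min at RT, then streptavidin donor/nickel chelate acceptor beads (10 ug/mL) for 30 min.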
# GLS inh – blocks human kidney-isoform glutaminase activity | O94925 | GLS enzymatic activity, qHTS titration | Potency, µM (series often up to 45.5 µM), hits mostly inhibitors | actives 0.21% (n = 410,000)
# Target sequence (O94925 whole entry, looked up, canonical isoform): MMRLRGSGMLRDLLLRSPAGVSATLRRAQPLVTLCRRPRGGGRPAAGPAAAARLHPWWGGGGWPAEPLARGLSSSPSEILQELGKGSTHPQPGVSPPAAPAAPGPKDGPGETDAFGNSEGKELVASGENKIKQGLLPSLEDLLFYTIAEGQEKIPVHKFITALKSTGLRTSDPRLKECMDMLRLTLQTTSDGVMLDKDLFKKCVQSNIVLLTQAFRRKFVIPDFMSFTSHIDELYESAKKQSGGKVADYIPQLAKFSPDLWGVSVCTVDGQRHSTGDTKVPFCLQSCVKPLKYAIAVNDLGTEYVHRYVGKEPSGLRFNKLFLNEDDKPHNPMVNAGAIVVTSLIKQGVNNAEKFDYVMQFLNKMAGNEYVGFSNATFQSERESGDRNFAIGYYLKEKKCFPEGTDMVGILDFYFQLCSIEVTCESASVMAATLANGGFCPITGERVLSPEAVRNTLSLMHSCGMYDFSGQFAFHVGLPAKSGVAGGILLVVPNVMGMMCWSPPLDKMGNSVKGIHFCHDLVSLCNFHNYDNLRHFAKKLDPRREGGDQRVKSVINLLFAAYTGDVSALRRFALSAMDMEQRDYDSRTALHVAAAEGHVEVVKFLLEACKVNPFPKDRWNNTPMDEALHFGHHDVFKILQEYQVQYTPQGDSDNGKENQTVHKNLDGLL
#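 Assay buffer: 45 mM KH2PO4 pH 8.2, 0.02% Tween-20. hKGA acts on L-glutamine (1 mM solution added); product glutamate is reported by an oxidase/peroxidase Amplex Red coupling, with fluorescence taken at baseline and 30 min.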
# JMJD2A Tudor inh – JMJD2A Tudor domain (human) inhibition; O75164; AlphaScreen JMJD2A-Tudor / H3K4me3 peptide binding; Potency, µM (highest dose often 114 µM), usual class: inhibitors; actives 4.4% (n = 390,000); note: nearly all actives have a fitted effect of over 50% in size
# G9a block – G9a (human) methyltransferase inhibition; Q96KQ7; G9a H3K9 monomethylation, AlphaScreen, 2 h; Potency, µM (series often up to 102 µM), usual class: inhibitors; actives 8.8% (n = 350,000); AID 504332; note: nearly all actives have a fitted effect of over 75% in size
#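 G9a (20 nM) preincubated 15 min RT with compounds, then 500 nM biotinylated H3K9 peptide and 20 uM SAM added; 2 h RT reaction. Monomethyl-H3K9 product detected by AlphaScreen with anti-H3K9me1 antibody, streptavidin donor and anti-rabbit IgG acceptor beads.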
# Numbers stand for hits; . = inactive; ? = inconclusive; / = not tested or not shown; [ ] = dose if it differs, or a comment. Calls come from the whole dose curve; as a rule, active = well fitted curve in the direction sought with a large enough effect; inconclusive = small, poorly fitted or top-dose-only effect, or another doubt; inactive = no such curve, though single readings can be large; an effect the other way counts as inactive or inconclusive.
SMILES,BAZ2B inh,HP1b binding inh,GLS inh,JMJD2A Tudor inh,G9a block
Clc1cccc(-c2nc(-c3ccc(-c4nn[nH]n4)cc3)no2)c1,.,.,.,.,.[0.501 µM]
COc1ccc(C(=O)NNC(=S)NC(=O)c2cccc([N+](=O)[O-])c2)cc1,/,.,.,.,/
CN(CCO)c1ccc(C=NNc2ccc([N+](=O)[O-])cc2S(=O)(=O)Nc2ccccc2C(=O)O)cc1,/,44.7µM,11.2µM,44.7µM,/
Cc1ccc(NC(=O)C2CCN(S(=O)(=O)c3cc([N+](=O)[O-])ccc3Cl)CC2)nc1,/,.,.,45µM,/
CCOC(=O)CSc1nc(C)[nH]c1[N+](=O)[O-],.,.,.,.,/
Cc1cc(O)c(Sc2ncn[nH]2)cc1NS(=O)(=O)c1ccc(Cl)cc1,.,.,.,.,.[12.7 µM]
Cc1cc2ncc(C(=O)Nc3ccccc3)c(C)n2n1,.,.,.,.,.[12.7 µM]
CCN(CC)S(=O)(=O)c1ccc(C)c(NC(=O)COc2ccc(Cl)cc2Br)c1,.,.,.,.,45µM
O=C(O)[C@H](Cc1ccccc1)N1C(=O)c2ccncc2C1=O,.,.,.,.,.
O=C(O)c1ccc(-n2c(=O)c3ccccc3c3ccccc3c2=O)cc1,89µM,.,.,.,.[0.501 µM]
CCOc1cc(/C=N/NC(=O)c2ccc(N(C)S(=O)(=O)c3ccccc3)cc2)ccc1OC,.,.,.,.,.
C=CCNc1ccc(N2C(=O)C3CCC(C)CC3C2=O)cc1[N+](=O)[O-] (centres undefined),?,/,/,/,50µM
COc1ccc(-c2nc3cnc(N(C)C)nc3n(CCC#N)c2=O)cc1,/,/,/,/,.[0.501 µM]
Cc1ccc(NC(=O)C2CCCN(c3nnc(C)c4c(C)n(-c5ccccc5)nc34)C2)c(Cl)c1 (centres undefined),?,.,.,?,.
N#CCCCSc1ncccc1-c1nc2ccccc2[nH]1,.,.,.,.,15.8µM
COc1ccccc1OCCN1C(=O)S/C(=C\c2ccco2)C1=O,?,.,.,.,?
CCC(=O)N1CCCC(C)(C(=O)Nc2nccc3cccnc23)C1 (centres undefined),/,/,.,/,/
CCOc1ccc(NC(c2ccccn2)c2oc(CO)cc(=O)c2O)cc1 (centres undefined),20µM,?,.,22.4µM,1.41µM
Cc1[nH][nH]c(=O)c1C(c1ccc(-c2ccc(Cl)c(C(=O)O)c2)o1)c1c(C)[nH][nH]c1=O,39.8µM,.,.,50.1µM,3.16µM
CCOC(=O)c1sc(NC(=O)CSc2nnc(Cc3ccccc3)o2)c(C#N)c1C,?,?,.,56µM,?
COc1ccc(CC(=O)NNC(=O)c2ccccn2)cc1,?,.,.,.,.
COc1ccc(OC)c(S(=O)(=O)N2CCCC(N3CCN(c4ccccc4)CC3)C2)c1 (centres undefined),?,.,.,.,.
CCOc1cc(C2CC(=O)NC(SCC)=C2C#N)ccc1O (centres undefined),.,.,.,.,50µM
Cc1ccc(CCC(=O)Nc2ccc(C#N)cc2)o1,.,.,.,.,40µM
CCc1nc2c(OCc3ccc(Cl)cc3)cccn2c1N(C)C(=O)c1ccc2c(c1)OCO2,/,/,.,/,/
SMILES,BAZ2B inh,HP1b binding inh,GLS inh,JMJD2A Tudor inh,G9a block
CCOc1ccc(OCCC(=O)N(CCOC)c2c(N)n(Cc3ccccc3)c(=O)[nH]c2=O)cc1,/,.,.,.,/
COc1ccc(-n2c(=O)c3ccccc3n(CC(=O)NCCc3ccccc3)c2=O)c(OC)c1,.,.,.,.,.
COc1ccc(Cc2nnc(SCC(=O)N(C)c3ccccc3)o2)cc1,.,.,.,.,.
CN(C)c1ccc(CN(Cc2ccco2)C(=O)c2ccc(F)cc2)cc1,35µM,?,.,45µM,13µM
Cc1noc(C)c1S(=O)(=O)NC(=O)C1(C)CCN1C(=O)Cc1ccc(Cl)cc1Cl (centres undefined),/,/,.,/,/
COc1ccc(C2CC(=O)c3cc(-c4nc(-c5cccc([N+](=O)[O-])c5)cs4)c(=O)n(-c4ccc(OC)cc4)c3C2)cc1 (centres undefined),.,.,.,.,.
CCN1CCN(CCn2c(=S)[nH]c3cc4c(cc3c2=O)OCO4)CC1,.,.,/,?,.[12.7 µM]
O=C(Nc1ccc(N2CCOCC2)c(Cl)c1)c1ccc(Br)o1,.,.,.,.,.[12.7 µM]
CCOC(=O)c1cc(S(=O)(=O)Nc2cc(OC)ccc2OC)[nH]n1,.,.,.,?,11.2µM
Cc1ccc(-c2nnc3ccc(SCC(=O)Nc4cc(C)on4)nn23)cc1,.,.,.,.,?
COc1ccc(C2Nc3ccccc3C(=O)N2Cc2ccco2)cc1COc1ccc(N)cc1 (centres undefined),/,/,/,22µM,/
CS(=O)(=O)c1ccc2sc(NC(=O)c3cc4ccccc4o3)nc2c1,.,.,.,.,40µM
COc1ccccc1-c1cc(N)n(S(=O)(=O)c2cccc3nsnc23)n1,?,.,.,?,50µM
COc1ccc(Cl)cc1NC(=O)CN1CCc2ccccc21,?,.,.,.,22µM
O=C(NCCNC1CCC(c2ccccc2)CC1)c1ccc(F)cc1 (centres undefined),25.1µM,?,.,5.62µM,?
Cc1ccc(C(=O)COC(=O)C(CC(C)C)NC(=O)C2CCC(C)CC2)cc1 (centres undefined),.,.,.,.,.
O=C1c2ccccc2C(O)N1Cc1ccc2c(c1)OCO2 (centres undefined),.,.,.,.,?
COc1ccc(NC(=O)CN2CCCN(Cc3ccc(Cl)cc3)S2(=O)=O)cc1Cl,.,.,.,.,.
COc1ccccc1C(=O)NNC(=S)NC(=O)c1cc(OC)c(OC)c(OC)c1,.,.,.,.,12.6µM
Cc1ccc(Cl)cc1NC(=O)CSc1sc2c(O)cc(=O)[nH]c2c1C#N,.,.,.,.,.
COc1cccc(N2CCN(C(=O)Cn3ncc4c(=O)oc5ccccc5c43)CC2)c1,.,.,.,.,.
O=S(=O)(Nc1nc2ccccc2nc1Cl)c1ccccc1,.,.,.,.,40µM
Cc1nc2sc(C(c3ccco3)N3CCN(C(c4ccccc4)c4ccccc4)CC3)c(O)n2n1 (centres undefined),?,.,.,50µM,25µM
Cc1cc(C=C2C(=O)c3ccccc3C2=O)c(C)n1-c1cccc(C(=O)O)c1,?,.,.,.,40µM
COc1ccc([C@@H]2CC(=O)c3c(O)cc(O[C@@H]4O[C@H](CO[C@@H]5O[C@@H](C)[C@H](O)[C@@H](O)[C@H]5O)[C@@H](O)[C@H](O)[C@H]4O)cc3O2)cc1O,50µM,.,?,?,.[12.7 µM]
O=c1c(-c2cccc([N+](=O)[O-])c2)[n+]([O-])c2ccccc2n1O,?,.,.,56.2µM,?
CCOc1cccc(N2C(=O)CC(NCc3ccc(S(N)(=O)=O)cc3)C2=O)c1 (centres undefined),.,.,.,.,50.1µM
COc1cc([N+](=O)[O-])c2ncccc2c1,/,.,/,.,/
O=C(N/N=C/c1ccncc1)c1cccc(NC(=O)c2ccc(Cl)cc2)c1,.,?,.,.,16µM
